System: Vero E6 infected with SARS-CoV-2
Assay: inhibition of SARS-CoV-2 cytopathic effect; higher = more antiviral protection, active = above 15
Settings: 48 h

Measured: inhibition of SARS-CoV-2 cytopathic effect

COc1cccc2c1C(=O)c1c(O)c3c(c(O)c1C2=O)C[C@@](O)(C(=O)CO)C[C@@H]3O[C@H]1C[C@H](N)[C@H](O[C@@H]2CCCCO2)[C@H](C)O1 [pirarubicin]
inactive: 1 nM -1.57% | 8.33 nM -0.32% | 100 nM -0.19% | 833.33 nM -1.24% | 10000 nM -2.07%

Cn1c(=O)c2[nH]cnc2n(C)c1=O [aminophylline]
inactive: 1 nM -0.89% | 8.33 nM -0.66% | 100 nM -1.42% | 833.33 nM -0.87% | 10000 nM -0.09%

CN(C)[C@@H]1C(O)=C(C(N)=O)C(=O)[C@@]2(O)C(O)=C3C(=O)c4c(O)cccc4[C@@](C)(O)[C@H]3[C@H](O)[C@@H]12 [oxytetracycline]
inactive: 1 nM -0.32% | 8.33 nM -3.1% | 100 nM -1.01% | 833.33 nM -0.96% | 10000 nM -0.98%

Cc1sc2c(c1C)C(c1ccc(Cl)cc1)=N[C@@H](CC(=O)Nc1ccc(OCCOCCOCCOCCNc3cccc4c3C(=O)N(C3CCC(=O)NC3=O)C4=O)cc1)c1nnc(C)n1-2 (stereo not given in full)
inactive: 1 nM -0.01% | 8.33 nM -1.32% | 100 nM -2.57% | 833.33 nM 1.39% | 10000 nM -3.1%

CCC[C@H](N[C@@H](C)C(=O)N1[C@H](C(=O)O)C[C@@H]2CCCC[C@@H]21)C(=O)O [perindoprilat]
inactive: 1 nM 4.13% | 8.33 nM -0.1% | 100 nM 3.43% | 833.33 nM 0.42% | 10000 nM -3.18%

CCCCCCCCCCCCOS(=O)(=O)O [dodecyl-sulfate]
inactive: 1 nM -0.285% | 8.33 nM 1.83% | 100 nM 1.98% | 833.33 nM 0.175% | 10000 nM 0.47%

C#C[C@]1(OC(C)=O)CC[C@H]2[C@@H]3CCC4=CC(=O)CC[C@@H]4[C@H]3CC[C@@]21C [norethindrone-acetate]
inactive: 1 nM 0.09% | 8.33 nM 0.03% | 100 nM -1.33% | 833.33 nM 0.02% | 10000 nM 1.02%

NCCC[C@H](N)C(=O)O [ornithine]
inactive: 1 nM -1.52% | 8.33 nM -1.05% | 100 nM -1.8% | 833.33 nM -2.37% | 10000 nM 2.35%

Cc1ccc(/C=C2/C(=O)C3(C)CCC2C3(C)C)cc1 (stereo not given) [3-(4-methylbenzylidene)camphor]
inactive: 1 nM 0.22% | 8.33 nM 0.95% | 100 nM 2.26% | 833.33 nM 0.01% | 10000 nM 0.05%

Cc1c(C)c2c(c(C)c1O)CC[C@@](C)(CCC[C@H](C)CCC[C@H](C)CCCC(C)C)O2 [vitamin-E]
inactive: 1 nM 3.32% | 8.33 nM 3.3% | 100 nM 2.84% | 833.33 nM 0.81% | 10000 nM 0.23%

Cc1cc(C)cc(C(=O)N(C)[C@H](Cc2ccc(-c3ccccc3)cc2)C(=O)N[C@@H](Cc2c[nH]c3ccccc23)C(=O)O)c1
inactive: 1 nM 0.46% | 8.33 nM 3.13% | 100 nM 5.42% | 833.33 nM 0.47% | 10000 nM 1.98%

CC(C)(C)CC(=O)Nc1c(F)cc(C(=O)/N=c2\sccn2COP(=O)(O)O)cc1F
inactive: 1 nM 0.06% | 8.33 nM -0.74% | 100 nM -3.11% | 833.33 nM -0.94% | 10000 nM 2.91%

O=C(Oc1ccccc1C(=O)O)c1ccccc1O [sasapyrine]
inactive: 1 nM -6.73% | 8.33 nM -8.94% | 100 nM -2.49% | 833.33 nM -6.28% | 10000 nM -11.8%

CCNC1(C(N)=O)CCN(c2ncnc3c2nc(-c2ccccc2Cl)n3-c2ccc(Cl)cc2)CC1
inactive: 1 nM -2.1% | 8.33 nM 0.22% | 100 nM 1.6% | 833.33 nM 7.17% | 10000 nM -0.26%

COc1cc(C#N)ccc1S(=O)(=O)Nc1ccc2c(c1)cc(C)c(=O)n2C
inactive: 1 nM -2.94% | 8.33 nM 1.53% | 100 nM 0.3% | 833.33 nM -4.02% | 10000 nM -0.1%

Cn1c(COc2ccc(CC3SC(=O)NC3=O)cc2)nc2ccccc2c1=O (stereo not given) [balaglitazone]
inactive: 1 nM -1.69% | 8.33 nM -0.56% | 100 nM -0.1% | 833.33 nM -2.45% | 10000 nM -7.04%

CNC(=O)Nc1ccc(-c2nc(N3CC4CCC(C3)O4)c3cnn(C4CCC5(CC4)OCCO5)c3n2)cc1
inactive: 1 nM -1.21% | 8.33 nM 1.24% | 100 nM 0.34% | 833.33 nM -0.87% | 10000 nM 9.1%
